Results taken from PubChem BioAssay (NCI).
Compounds without any hit were thinned out: in the full panel of roughly 79,000, 15% have a hit. Active and inactive are the calls of the source. Cut-off read from the data, not from the text of the source: active = growth inhibition above about 70%; inactive = the rest.

Columns and labels:
[1] = NCI Yeast Anticancer Drug Screen. Data for the wt1 strain (AID 149);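 note: 0% = growth of vehicle-treated wt1 cultures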; settings: S. cerevisiae wt1 strain (SPY 50644) growth inhibition, hits give high values
In short: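 wt1 yeast, compound-treated; % growth inhibition vs vehicle control.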

[2] = NCI Yeast Anticancer Drug Screen. Data for the rad50EPP+ strain (AID 151);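 note: 0% = growth of vehicle-treated control cultures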; settings: S. cerevisiae rad50 mutant strain, hits give high values
In short: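 Vehicle-normalised growth inhibition; rad50EPP+ yeast strain, altered in DNA damage repair, compound-treated.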

[3] = NCI Yeast Anticancer Drug Screen. Data for the mgt1 strain (AID 153); settings: S. cerevisiae mgt1 mutant growth inhibition, hits give high values
In short: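 Vehicle-normalized growth inhibition is determined in mgt1 yeast, a strain selected for a defined alteration in DNA repair or cell cycle control.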

[4] = NCI Yeast Anticancer Drug Screen. Data for the rad50 strain (AID 155);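 note: 0% = growth of vehicle-only cultures of the same strain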; settings: S. cerevisiae rad50 strain growth inhibition, hits give high values
In short: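 Genetically altered yeast (DNA repair pathway); compound treatment; growth inhibition vs vehicle ctrl.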

[5] = NCI Yeast Anticancer Drug Screen. Data for the mec2-1 strain (AID 157); settings: S. cerevisiae mec2-1 strain, hits give high values
In short: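 Mutant yeast (mec2-1) grown with compound; growth inhibition relative to vehicle control reported.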

[6] = NCI Yeast Anticancer Drug Screen. Data for the rad14 strain (AID 159);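 note: 0% = growth of vehicle-treated control cultures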; settings: S. cerevisiae rad14 strain growth inhibition, hits give high values
In short: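 Test compounds were applied to a repair-deficient yeast strain. Its growth was then compared with that of cultures given vehicle alone, and inhibition was expressed relative to those controls.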

[7] = NCI Yeast Anticancer Drug Screen. Data for the sgs1 mgt1 strain (AID 161);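 note: 0% = growth of cultures given vehicle only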; settings: S. cerevisiae sgs1 mgt1 strain, hits give high values
In short: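 Compounds are added to genetically altered yeast, and growth is compared with cultures given vehicle alone to give percent inhibition.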

[8] = NCI Yeast Anticancer Drug Screen. Data for the CLN2oe strain (AID 163);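 note: 0% = growth of vehicle-only control cultures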; settings: S. cerevisiae CLN2oe strain, hits give high values
In short: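 Compounds are applied to yeast harbouring a defined cell-cycle control change; reduced growth compared with vehicle-treated controls gives the value.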

[9] = NCI Yeast Anticancer Drug Screen. Data for the cln2 rad14 strain (AID 165);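 note: 0% = growth equal to vehicle treated cultures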; settings: S. cerevisiae cln2 rad14 strain, hits give high values
In short: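 Readout is yeast growth inhibition versus vehicle-treated controls, using a strain with cln2 and rad14 alterations exposed to compound.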

[10] = NCI Yeast Anticancer Drug Screen. Data for the bub3 strain (AID 167); settings: S. cerevisiae bub3 mutant strain, hits give high values
In short: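 Yeast carrying a defined mutation is treated with each compound, and growth is compared with that of vehicle-exposed cells to give inhibition.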

[11] = NCI Yeast Anticancer Drug Screen. Data for the wt2 strain (AID 169);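 note: 0% = growth of vehicle-treated yeast cultures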; settings: S. cerevisiae wt2 strain growth inhibition, hits give high values
In short: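 Against vehicle-treated controls, the growth of yeast exposed to each compound was compared, and the inhibition was recorded.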

[12] = NCI Yeast Anticancer Drug Screen. Data for the mlh1 strain (AID 171);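 note: 0% = growth of vehicle-treated control cultures of the same strain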; settings: S. cerevisiae mlh1 strain growth inhibition, hits give high values
In short: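 Measured: yeast growth. Reference: vehicle-treated controls. Organism: strain with a defined alteration affecting DNA damage repair or cell cycle control, treated with compound.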

[13] = NCI Yeast Anticancer Drug Screen. Data for the sgs1 strain (AID 173);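 note: 0% = growth of vehicle-only control cultures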; settings: S. cerevisiae sgs1 mutant, hits give high values
In short: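 Each compound was added to cultures of the altered yeast strain. Growth was recorded, and inhibition was derived by comparison with vehicle controls.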

[14] = NCI Yeast Anticancer Drug Screen. Data for the mlh1 rad18 strain (AID 175); settings: S. cerevisiae mlh1 rad18 strain growth inhibition, hits give high values
In short: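 Genetically defined yeast (DNA repair-deficient) exposed to compounds; growth inhibition determined relative to vehicle.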

[15] = NCI Yeast Anticancer Drug Screen. Data for the rad18 strain (AID 177); settings: S. cerevisiae rad18 mutant growth inhibition, hits give high values
In short: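 Vehicle-treated cultures served as the baseline for scoring compound-induced growth inhibition in DNA-repair-mutant yeast.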

[16] = at 5.0 µM (retest, dose inferred, filed as 0.5)
[17] = at 50.0 µM (retest, dose inferred, filed as 5.0)

Measured: growth inhibition

Cc1cc(I)ccc1N
inactive: [1]; at 1.2 µM -8% | [1]; at 3.7 µM 2% | [1]; at 11.0 µM -8% | [2]; at 1.2 µM -24% | [2]; at 3.7 µM -11% | [2]; at 11.0 µM -8% | [2]; at 33.0 µM 20% | [3]; at 1.2 µM 36% | [3]; at 3.7 µM 5% | [3]; at 11.0 µM 28% | [4]; at 1.2 µM -31% | [4]; at 3.7 µM -13% | [4]; [16] 50% | [4]; at 11.0 µM -13% | [5]; at 1.2 µM -3% | [5]; at 3.7 µM 4% | [5]; [16] 51% | [5]; at 11.0 µM -2% | [6]; at 1.2 µM 1% | [6]; at 3.7 µM -15% | [6]; at 11.0 µM -1% | [7]; [16] -1% | [8]; at 1.2 µM -10% | [8]; at 3.7 µM -15% | [8]; at 11.0 µM -3% | [9]; [16] 46% | [9]; at 50.0 µM 62.1% | [10]; at 1.2 µM 1% | [10]; at 3.7 µM -7% | [10]; [16] 27% | [10]; at 11.0 µM 11% | [11]; at 1.2 µM -28% | [11]; at 3.7 µM -10% | [11]; at 11.0 µM -13% | [12]; at 1.2 µM 25% | [12]; at 3.7 µM 13% | [12]; at 11.0 µM 10% | [13]; at 1.2 µM 19% | [13]; at 3.7 µM 5% | [13]; at 11.0 µM 4% | [14]; [16] 41% | [15]; at 1.2 µM -18% | [15]; at 3.7 µM -4% | [15]; at 11.0 µM -15%
active: [1]; at 33.0 µM 86% | [1]; at 100.0 µM 91% | [2]; at 100.0 µM 74% | [3]; at 33.0 µM 93% | [3]; at 100.0 µM 85% | [4]; at 33.0 µM 91% | [4]; [17] 79% | [4]; at 50.0 µM 85.6% | [4]; at 100.0 µM 93% | [5]; at 33.0 µM 87% | [5]; [17] 87% | [5]; at 50.0 µM 88.2% | [5]; at 100.0 µM 92% | [6]; at 33.0 µM 93% | [6]; at 100.0 µM 92% | [7]; [17] 92% | [7]; at 50.0 µM 89.3% | [8]; at 33.0 µM 79% | [8]; at 100.0 µM 86% | [9]; [17] 93% | [10]; at 33.0 µM 90% | [10]; [17] 90% | [10]; at 50.0 µM 86.8% | [10]; at 100.0 µM 94% | [11]; at 33.0 µM 88% | [11]; at 100.0 µM 94% | [12]; at 33.0 µM 89% | [12]; at 100.0 µM 92% | [13]; at 33.0 µM 90% | [13]; at 100.0 µM 91% | [14]; [17] 73% | [14]; at 50.0 µM 85.6% | [15]; at 33.0 µM 85% | [15]; at 100.0 µM 87%

CCN(CC)C(=S)N/N=C(/C)c1cccc(/C(C)=N\NC(=S)N(CC)CC)n1
inactive: [1]; at 1.2 µM -4% | [1]; at 3.7 µM -12% | [1]; at 11.0 µM 11% | [1]; at 33.0 µM 60% | [2]; at 1.2 µM 16% | [2]; at 3.7 µM 6% | [2]; at 11.0 µM 31% | [2]; at 33.0 µM 48% | [3]; at 1.2 µM 0% | [3]; at 3.7 µM -14% | [3]; at 11.0 µM 0% | [3]; at 33.0 µM 61% | [4]; at 1.2 µM -17% | [4]; at 3.7 µM -25% | [4]; [16] -14% | [4]; at 11.0 µM -12% | [4]; at 33.0 µM 50% | [4]; at 50.0 µM 55.5% | [5]; at 1.2 µM -43% | [5]; at 3.7 µM -3% | [5]; [16] 12% | [5]; at 11.0 µM -8% | [5]; at 33.0 µM 52% | [5]; at 50.0 µM 69.1% | [6]; at 1.2 µM -6% | [6]; at 3.7 µM 10% | [6]; at 11.0 µM 2% | [6]; at 33.0 µM 46% | [7]; [16] -5% | [7]; at 50.0 µM 66.7% | [9]; [16] 21% | [9]; at 50.0 µM 34.5% | [11]; at 1.2 µM 12% | [11]; at 3.7 µM 4% | [11]; at 11.0 µM 10% | [11]; at 33.0 µM 64% | [12]; at 1.2 µM -12% | [12]; at 3.7 µM -7% | [12]; at 11.0 µM 9% | [12]; at 33.0 µM 52% | [13]; at 1.2 µM -14% | [13]; at 3.7 µM -3% | [13]; at 11.0 µM 7% | [13]; at 33.0 µM 39% | [14]; [16] 39% | [15]; at 1.2 µM -1% | [15]; at 3.7 µM 9% | [15]; at 11.0 µM 23% | [15]; at 33.0 µM 59%
active: [1]; at 100.0 µM 87% | [2]; at 100.0 µM 79% | [3]; at 100.0 µM 91% | [4]; [17] 96% | [4]; at 100.0 µM 86% | [5]; [17] 95% | [5]; at 100.0 µM 86% | [6]; at 100.0 µM 92% | [7]; [17] 91% | [9]; [17] 91% | [11]; at 100.0 µM 89% | [12]; at 100.0 µM 85% | [13]; at 100.0 µM 88% | [14]; [17] 92% | [14]; at 50.0 µM 70.7% | [15]; at 100.0 µM 91%
